Source: PubChem
This is a sample that favours compounds with a hit; in the whole collection about 21% have one here.
CHX counter: Cycloheximide Counterscreen for Small Molecule Inhibitors of Shiga Toxin | cell reporter, cycloheximide protein synthesis inhibition counterscreen | max response, % | hit rate 12% among 300,000; in the data active = max response mostly above about 13%, no sharp cut-off; inactive = mostly below about 14%; note: read at 38.3 µM for the half of the compounds with a filed dose
Shiga inhibitor: A qHTS for Small Molecule Inhibitors of Shiga Toxin; Vero cells, Shiga toxin protein synthesis inhibition reporter; inhibition, % at 38.7 µM; hit rate 9.2% among 290,000; in the data active = inhibition mostly above about 28%, no sharp cut-off; inactive = mostly below about 43%
Pf growth 48h: Primary qHTS for delayed death inhibitors of the malarial parasite plastid, 48 hour incubation; hit rate 5.9% among 310,000; Potency, µM (series often up to 28.7 µM), actives largely listed as inhibitors; AID 504832, 2011; P. falciparum luciferase growth in erythrocytes, 48 h
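First compound was added to culture medium, then infected red cells at 0.1% parasitemia and 2% hematocrit (final). After incubation at 37 C under 5% CO2, luciferase detection reagent was dispensed and light output recorded.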
Pf growth 96h: Primary qHTS for delayed death inhibitors of the malarial parasite plastid, 96 hour incubation | P. falciparum luciferase reporter growth, 96 h | AID 504834, 2011 | hit rate 6.9% among 320,000 | Potency, µM (series often up to 28.7 µM), usual class: inhibitors
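Plates of compound plus infected erythrocytes (2% hematocrit, 0.05% parasitemia final) incubate 96 hours, 37 C, 5% CO2. Detection reagent added; reduced luminescence from the parasites' luciferase reporter flags inhibition.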
SARS PLP yeast: qHTS of Yeast-based Assay for SARS-CoV PLP. S. cerevisiae expressing SARS-CoV PLpro, growth rescue. Potency, µM (doses to about 32.9 µM), usual class: activators. hit rate 0.19% among 330,000. AID 485353, 2010; calls by dose curve; note: nearly all actives have a fitted effect of over 55% in size
NS1 inh: qHTS Assay for Inhibitors of Influenza NS1 Protein Function | Potency, µM (doses to about 46.1 µM) | hit rate 0.4% among 270,000 | AID 2326, 2010; calls by dose curve; note: actives are rising curves; nearly all actives have a fitted effect of over 50% in size
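Compounds were scored for reversing the slow growth caused by influenza A NS1 in S. cerevisiae, measured by optical density at 600 nm. Assay medium contained 2% galactose at pH 6.0; NS1-free yeast of the same strain were the positive control.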
Of the large screens only hits and unclear results are named; the others gave an inactive call. Unless noted, calls come from the whole dose curve; as a rule, active = well fitted inhibition curve with a large enough effect; inconclusive = small, poorly fitted or top-dose-only effect, or another doubt; inactive = no such curve, though single readings can be large or run the other way.

COc1ccccc1CC1CC(=O)N(c2ccccc2)C1=O (configuration not stated)	Pf growth 96h 9.3µM
CCN1C(=O)[C@H]2[C@@H](c3ccc(-c4ccc(C(C)=O)cc4)cc3)N[C@@](C)(C(=O)OC)[C@H]2C1=O	none (no result: CHX counter, Shiga inhibitor, Pf growth 48h, Pf growth 96h, NS1 inh)
O=C(c1cccc(Cl)c1)N1CCN(CCCc2ccccc2)CC1	none (no result: Pf growth 48h)
Cc1ccccc1NC(=O)Cc1c[nH]c2ccccc12	none
Cc1cc(C)cc(-n2nnnc2SCC(=O)Nc2nc(-c3ccc(F)cc3)cs2)c1	none
O=C(NCc1ccccc1)c1ccc(CS(=O)(=O)c2ccccc2)o1	Pf growth 96h 10µM (no result: Pf growth 48h)
CCOc1nc(NC(=O)NS(=O)(=O)c2ccccc2F)nc(-c2ccccc2)n1	Shiga inhibitor 53.3, Pf growth 96h inconclusive (no result: NS1 inh)
Cc1ccc(-n2ncc3c2CCCC3NC(=O)CCCN2CCCCC2=O)cc1C (configuration not stated)	Pf growth 96h 13.1µM
CCOc1ccc(/C=N/NC(=O)c2[nH]ncc2Br)c(O)c1	CHX counter 35, Shiga inhibitor 49, Pf growth 48h inconclusive
N#Cc1ccc(C(=O)CN2CCN(c3ccccc3)CC2)cc1	Pf growth 48h inconclusive
CC(C)Oc1ccc(C(=O)NCCCNC(=O)c2cccnc2)cc1	none
Cc1ccc(C(=O)CCC(=O)N2CCC(C(N)=O)CC2)s1	none (no result: CHX counter, Shiga inhibitor, NS1 inh)
CCCCn1c(SCC(=O)NCc2ccco2)nc2c(sc3ccccc32)c1=O	none (no result: Pf growth 48h)
Cc1ccc(NC(=O)C2CCCN2c2nn3c(=O)cc(C)nc3s2)cc1 (configuration not stated)	Pf growth 96h 11.7µM
CCOc1ccccc1N(CC(=O)Nc1ccc2c(c1)OCCO2)S(C)(=O)=O	Pf growth 96h 4.1µM
Cc1ccnc(N(C(=O)Nc2ccccc2)C2=NCC(C)(C)S2)c1	CHX counter 43, Shiga inhibitor 59
CCCCCCCCCCCCCCOS(=O)(=O)O	none (no result: Pf growth 48h, Pf growth 96h, SARS PLP yeast, NS1 inh)
CNc1ccc(/C=C/C(=O)c2ccc3c(c2)OCCO3)cc1[N+](=O)[O-]	none
CCC(C(=O)NC(C)(C)C)N(Cc1cccs1)C(=O)CNS(=O)(=O)c1ccccc1 (configuration not stated)	Pf growth 48h 2.3µM
O=C(NCc1ccco1)c1ccc2[nH]c(=O)c(=O)[nH]c2c1	none
CCCCc1noc2c1/C(=N\O)CC(c1ccccc1)C2 (configuration not stated)	CHX counter 22, Pf growth 48h inconclusive, Pf growth 96h inconclusive
COc1ccc(-c2cc(C(=O)c3c(N)n(C)c(=O)n(C)c3=O)c3ccccc3n2)cc1	CHX counter 18, Pf growth 48h inconclusive
Cc1nn(-c2ccccc2)c(Cl)c1C1C(C#N)=C(N)Oc2n[nH]c(C)c21 (configuration not stated)	none
COc1ccccc1N=Nc1ccc(N)c(C)c1	CHX counter 32.4
CCOc1ccccc1CNS(=O)(=O)c1cc(-c2cc(C)no2)ccc1OC	Pf growth 96h 12µM, SARS PLP yeast inconclusive
C=CCn1c(SCC(=O)Nc2cc3oc4ccccc4c3cc2OC)nnc1-c1cnccn1	Pf growth 48h 9.28µM
CC(C)(C)CC(=O)O/N=C(\N)c1ccccn1	CHX counter 40, Pf growth 96h 13µM
O=C(NNc1c2ccccc2nc2ccccc12)c1cccc(O)c1	Pf growth 48h 13µM, Pf growth 96h inconclusive
N#Cc1nc(-c2cccc(Cl)c2)oc1N1CCC(C(N)=O)CC1	Pf growth 48h inconclusive, Pf growth 96h inconclusive
CC(=O)c1ccc(NC(=O)c2cc3ccccc3o2)cc1	CHX counter 35.1 (no result: Shiga inhibitor)
CCN(CC)c1ccc(/C=N/NC(=O)c2nnn(-c3nonc3N)c2C(C)C)c(O)c1	Pf growth 48h 3.7µM, Pf growth 96h 7.4µM, SARS PLP yeast inconclusive
Cc1cccc(NC(=O)c2cccc(N3C(=O)C4CCC(C)CC4C3=O)c2)c1C (configuration not stated)	none
CC(C)CNS(=O)(=O)c1ccc(CCC(=O)Nc2ccc3c(c2)OCCO3)cc1	Pf growth 48h 12µM
COc1cc(NC(=O)CCc2nnc3ccc(N4CCN(C)CC4)nn23)cc(OC)c1	none
COc1ccc(CNC(=O)C2CSC(c3ccc(OC)cc3)N2C(C)=O)cc1 (configuration not stated)	none (no result: Pf growth 48h)
Cc1ccc(CSc2nnc(NC(=O)C3COc4ccccc4O3)s2)cc1 (configuration not stated)	none
CCOc1ccc(-n2nc3cc(C)c(N)cc3n2)cc1	CHX counter 32.2, Shiga inhibitor 47.6, Pf growth 96h inconclusive
CC(=O)c1cccc(NC(=O)c2ccc3c(c2)OCO3)c1	CHX counter 52.1, Pf growth 96h inconclusive (no result: Shiga inhibitor)
c1ccc(-c2cnnc(N3CCCCC3)n2)cc1	CHX counter 33, Shiga inhibitor 112, Pf growth 48h inconclusive, Pf growth 96h inconclusive
CCOC(=O)C1CCN(C(=O)Nc2ccc3nc(-c4ccco4)c(-c4ccco4)nc3c2)CC1	Pf growth 48h 10.4µM, Pf growth 96h inconclusive
CCOC(=O)N1CCN(C(=O)c2cc(COc3ccc(F)cc3F)on2)CC1	CHX counter 49.3, Shiga inhibitor 87.9, Pf growth 96h inconclusive
CCOc1cccc(/C(O)=C2/C(=O)C(=O)N(CCOC)C2c2ccco2)c1 (configuration not stated)	CHX counter 20, Shiga inhibitor 45
CCOP(=S)(OCC)N1CCOCCOCCN(P(=S)(OCC)OCC)CCOCCOCC1	Pf growth 48h 6.57µM, Pf growth 96h inconclusive (no result: NS1 inh)
NC(=Nc1ccc(Cl)cc1)c1ccccc1	CHX counter 26 (no result: NS1 inh)
O=C(CSc1nc(SCC(=O)NCc2ccccc2)n(-c2ccccc2)n1)NCc1ccccc1	Pf growth 96h 9.3µM (no result: Pf growth 48h)
CC(C)[C@H](NC(=O)[C@H](CC(=O)O)NC(=O)CNC(=O)[C@@H](N)CCCN=C(N)N)C(=O)O	none (no result: Pf growth 48h, Pf growth 96h, SARS PLP yeast, NS1 inh)
NC(=O)C1=C[C@H](c2ccc3c(c2)OCO3)C[C@H](OCc2ccc(CO)cc2)O1	CHX counter 43, Shiga inhibitor 49
N#C/C(=C\c1ccc(-c2ccc(C(=O)O)cc2)o1)C(=O)Nc1ccc(F)cc1	Pf growth 96h 9.28µM
COc1ccccc1CNS(=O)(=O)c1cc2c3c(c1)C(C)C(=O)N3CCC2 (configuration not stated)	none
CC(=O)Nc1ccc(NC(=O)CSc2ccc(-c3ccc4c(c3)OCO4)nn2)cc1	none
